Measured values taken from the supplement of paper PMC10849652.
About 8,800 targets were measured; listed, in parts, are those with a hit and a random draw of the rest. About 0.5% of all pairs of compound and target were hits.

Key:
Assay in all cases: log2 fold change, soluble protein after heating vs DMSO (PISA); higher = thermal stabilisation; K562 lysate, 10 uM; active = over 0.2 and 3.5 SD of the protein, either way, in both replicates (recomputed)
[1] = compound: CS(=O)(=O)CCNCc1ccc(-c2ccc3ncnc(Nc4ccc(OCc5cccc(F)c5)c(Cl)c4)c3c2)o1 [lapatinib]
How it was run: (§1)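 K562 pellets were dounce-homogenised in PBS pH 7.4 containing 1 mM MgCl2, and the crude extract, at 1 mg/mL protein, was exposed to 10 μM compound for 30 min. Aliquots were heated for 3 min across 48°C-58°C, pooled, brought to 0.5% NP-40 at 4°C and spun at 21,000xg for 90 min, with the supernatant taken as soluble protein. TMTpro 16plex LC-MS/MS with equalised channel sums quantified that protein. Values are log-two fold changes in thermal stability relative to solvent controls, taken from duplicates.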

[2] = compound: CS(=O)(=O)N1CCN(Cc2cc3nc(-c4cccc5[nH]ncc45)nc(N4CCOCC4)c3s2)CC1 [pictilisib]
How it was run: as §1

[3] = compound: C[C@@H](Oc1cc(-c2cnn(C3CCNCC3)c2)cnc1N)c1c(Cl)ccc(F)c1Cl [crizotinib]
How it was run: as §1

[4] = compound: C[C@H](C1=CC=C(C=C1)C(=O)NC2=C3C=CNC3=NC=C2)N
How it was run: as §1

[5] = compound: C[C@H](Nc1ncnc2nc[nH]c12)c1cc2cccc(Cl)c2c(=O)n1-c1ccccc1 [duvelisib]
How it was run: as §1

[6] = compound: Cc1cc(Nc2cc(CN3CCOCC3)c3nc(C)c(Cc4ccc(Cl)cc4F)n3n2)n[nH]1 [gandotinib]
How it was run: as §1

[7] = compound: Cc1cc(Nc2cc(N3CCN(C)CC3)nc(Sc3ccc(NC(=O)C4CC4)cc3)n2)n[nH]1 [tozasertib]
How it was run: as §1

[8] = compound: Cc1ccc(-n2nc(C(C)(C)C)cc2NC(=O)Nc2ccc(OCCN3CCOCC3)c3ccccc23)cc1 [doramapimod]
How it was run: as §1

[9] = compound: Cc1ccc(NC(=O)c2ccc(CN3CC[C@H](N(C)C)C3)c(C(F)(F)F)c2)cc1Nc1nccc(-c2cncnc2)n1 [bafetinib]
How it was run: as §1

[10] = compound: Cc1cccc(CC(=O)N2CCc3c2ccc(-c2cn(C)c4ncnc(N)c24)c3F)n1
How it was run: as §1

Measured: log2 fold change

TPP2 (UniProt P29144)
Sequence of UniProt P29144 (P29144 whole entry, looked up): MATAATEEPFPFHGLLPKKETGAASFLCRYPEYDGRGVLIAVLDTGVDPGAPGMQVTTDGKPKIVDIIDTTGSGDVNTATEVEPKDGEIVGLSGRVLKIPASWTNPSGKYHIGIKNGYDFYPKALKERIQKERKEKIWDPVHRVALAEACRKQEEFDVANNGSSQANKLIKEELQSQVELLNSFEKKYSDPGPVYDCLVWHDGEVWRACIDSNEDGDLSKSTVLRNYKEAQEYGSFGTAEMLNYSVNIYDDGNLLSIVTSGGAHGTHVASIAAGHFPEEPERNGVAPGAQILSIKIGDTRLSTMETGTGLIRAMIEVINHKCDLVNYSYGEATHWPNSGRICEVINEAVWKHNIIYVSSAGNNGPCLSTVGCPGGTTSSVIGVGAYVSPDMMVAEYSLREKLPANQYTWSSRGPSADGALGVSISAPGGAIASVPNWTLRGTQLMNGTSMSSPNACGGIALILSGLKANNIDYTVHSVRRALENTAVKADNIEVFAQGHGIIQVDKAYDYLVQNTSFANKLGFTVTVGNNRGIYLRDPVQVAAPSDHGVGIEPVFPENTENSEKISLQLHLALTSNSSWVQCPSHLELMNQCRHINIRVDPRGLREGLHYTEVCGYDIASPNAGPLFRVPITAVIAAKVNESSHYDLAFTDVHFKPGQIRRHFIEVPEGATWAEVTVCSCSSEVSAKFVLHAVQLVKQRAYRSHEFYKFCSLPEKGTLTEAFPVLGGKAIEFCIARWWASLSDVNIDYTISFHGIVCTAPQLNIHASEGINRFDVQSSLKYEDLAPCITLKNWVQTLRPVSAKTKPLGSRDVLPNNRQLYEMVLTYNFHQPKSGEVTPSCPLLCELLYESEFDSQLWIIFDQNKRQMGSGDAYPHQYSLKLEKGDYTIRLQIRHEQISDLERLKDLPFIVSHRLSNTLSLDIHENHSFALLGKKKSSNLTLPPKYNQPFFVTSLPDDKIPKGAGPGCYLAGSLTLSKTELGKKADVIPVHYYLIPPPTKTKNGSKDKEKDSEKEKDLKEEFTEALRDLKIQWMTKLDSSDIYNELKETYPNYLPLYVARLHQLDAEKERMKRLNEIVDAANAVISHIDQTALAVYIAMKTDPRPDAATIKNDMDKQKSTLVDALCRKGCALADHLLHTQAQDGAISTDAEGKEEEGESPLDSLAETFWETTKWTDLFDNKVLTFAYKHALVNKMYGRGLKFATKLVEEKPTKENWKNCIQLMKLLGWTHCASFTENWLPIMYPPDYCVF
inactive: [1] -0.007 | [2] 0.014 | [3] -0.009 | [4] 0.035 | [5] 0.011 | [6] -0.011 | [7] -0.009 | [8] 0.007 | [9] -0.008 | [10] -0.011

TMEM177 (UniProt Q53S58)
inactive: [1] 0.018 | [2] 0.002 | [3] 0.053 | [4] -0.005 | [6] -0.125 | [7] -0.016 | [8] -0.056 | [9] -0.059 | [10] -0.013

TMEM167B (UniProt Q9NRX6)
Sequence of UniProt Q9NRX6 (Q9NRX6 whole entry, looked up): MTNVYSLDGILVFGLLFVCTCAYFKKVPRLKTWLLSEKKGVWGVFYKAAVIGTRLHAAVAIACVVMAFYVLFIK
inactive: [1] -0.045 | [2] -0.034 | [3] 0.006 | [6] 0.133 | [7] -0.003 | [8] -0.083 | [9] -0.075 | [10] 0.128
active: [4] -0.339

TLK2 isoform 2 (UniProt Q86UE8)
Sequence of UniProt Q86UE8 (Q86UE8 whole entry, looked up): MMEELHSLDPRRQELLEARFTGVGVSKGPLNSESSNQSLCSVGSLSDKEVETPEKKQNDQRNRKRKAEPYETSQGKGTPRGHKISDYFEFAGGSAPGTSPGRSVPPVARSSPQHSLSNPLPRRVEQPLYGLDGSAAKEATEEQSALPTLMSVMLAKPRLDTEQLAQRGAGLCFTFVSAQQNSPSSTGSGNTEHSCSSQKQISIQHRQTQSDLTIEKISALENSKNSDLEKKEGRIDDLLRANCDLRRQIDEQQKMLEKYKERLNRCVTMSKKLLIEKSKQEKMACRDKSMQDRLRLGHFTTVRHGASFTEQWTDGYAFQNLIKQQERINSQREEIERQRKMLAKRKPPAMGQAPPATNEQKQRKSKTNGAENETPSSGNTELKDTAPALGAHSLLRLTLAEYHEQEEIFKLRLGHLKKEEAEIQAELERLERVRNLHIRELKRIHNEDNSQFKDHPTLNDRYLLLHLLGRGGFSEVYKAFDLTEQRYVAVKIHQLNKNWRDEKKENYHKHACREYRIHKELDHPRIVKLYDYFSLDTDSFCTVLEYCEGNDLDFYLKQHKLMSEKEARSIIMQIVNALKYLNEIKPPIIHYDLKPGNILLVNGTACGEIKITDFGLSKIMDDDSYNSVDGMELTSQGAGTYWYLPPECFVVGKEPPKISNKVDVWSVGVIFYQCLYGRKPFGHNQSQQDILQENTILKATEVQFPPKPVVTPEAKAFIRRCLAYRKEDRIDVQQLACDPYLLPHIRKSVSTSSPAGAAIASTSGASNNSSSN
active: [6] 0.351
inactive: [1] -0.041 | [2] 0.112 | [3] -0.029 | [4] -0.115 | [5] -0.042 | [7] 0.126 | [8] 0.006 | [9] 0.004 | [10] 0.049

UBR3 isoform 4 (UniProt Q6ZT12)
inactive: [1] -0.003 | [2] 0.01 | [3] -0.092 | [4] -0.006 | [5] -0.003 | [6] -0.046 | [7] 0.06 | [8] 0.015 | [9] -0.042 | [10] 0.05

TROAP (UniProt Q12815)
Sequence of UniProt Q12815 (Q12815 whole entry, looked up): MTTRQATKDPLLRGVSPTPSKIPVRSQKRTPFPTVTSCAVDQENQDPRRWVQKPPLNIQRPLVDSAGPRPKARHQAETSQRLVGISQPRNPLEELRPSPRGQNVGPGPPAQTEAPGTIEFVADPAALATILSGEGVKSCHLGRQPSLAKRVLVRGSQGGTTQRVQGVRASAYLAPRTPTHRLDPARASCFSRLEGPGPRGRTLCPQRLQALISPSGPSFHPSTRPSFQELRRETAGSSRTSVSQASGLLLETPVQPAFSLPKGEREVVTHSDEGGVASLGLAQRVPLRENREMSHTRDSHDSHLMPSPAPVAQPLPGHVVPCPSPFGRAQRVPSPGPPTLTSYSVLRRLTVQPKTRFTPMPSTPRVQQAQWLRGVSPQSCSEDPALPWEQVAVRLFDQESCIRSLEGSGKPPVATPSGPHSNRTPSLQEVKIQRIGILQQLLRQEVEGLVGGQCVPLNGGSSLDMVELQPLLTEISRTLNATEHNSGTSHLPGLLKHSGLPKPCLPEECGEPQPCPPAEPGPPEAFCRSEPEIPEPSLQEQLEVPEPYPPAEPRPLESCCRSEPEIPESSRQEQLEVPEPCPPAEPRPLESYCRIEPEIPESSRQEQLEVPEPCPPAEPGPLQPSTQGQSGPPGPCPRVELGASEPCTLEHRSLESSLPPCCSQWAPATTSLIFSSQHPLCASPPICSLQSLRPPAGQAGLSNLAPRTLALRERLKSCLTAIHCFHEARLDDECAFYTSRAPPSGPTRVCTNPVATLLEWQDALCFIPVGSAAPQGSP
inactive: [1] 0.001 | [2] -0.088 | [3] 0.038 | [4] -0.065 | [5] -0.095 | [6] 0.072 | [7] -0.009 | [8] -0.008 | [9] -0.1 | [10] 0.004

TUBB4A (UniProt P04350)
Sequence of UniProt P04350 (P04350 whole entry, looked up): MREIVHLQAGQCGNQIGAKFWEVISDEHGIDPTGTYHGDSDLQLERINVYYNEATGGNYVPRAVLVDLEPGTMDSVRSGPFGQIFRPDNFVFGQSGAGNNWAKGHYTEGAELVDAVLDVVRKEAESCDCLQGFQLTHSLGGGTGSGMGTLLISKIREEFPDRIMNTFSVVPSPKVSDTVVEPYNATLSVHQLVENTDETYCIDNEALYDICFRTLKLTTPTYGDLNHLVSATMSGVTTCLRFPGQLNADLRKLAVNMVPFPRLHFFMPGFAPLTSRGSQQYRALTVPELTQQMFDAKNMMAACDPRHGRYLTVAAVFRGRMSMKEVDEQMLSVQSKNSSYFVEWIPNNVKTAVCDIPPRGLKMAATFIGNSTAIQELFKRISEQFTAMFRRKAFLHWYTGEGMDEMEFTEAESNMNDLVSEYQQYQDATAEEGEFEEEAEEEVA
inactive: [1] -0.095 | [2] -0.055 | [3] -0.001 | [4] -0.081 | [5] 0.059 | [6] 0.051 | [7] -0.138 | [8] -0.025 | [9] -0.026 | [10] -0.01

TENM4 (UniProt Q6N022)
inactive: [1] -0.169 | [2] -0.065 | [3] -0.07 | [4] 0.415 | [6] -0.028 | [8] -0.068 | [9] -0.148 | [10] -0.032

TMEM161B (UniProt Q8NDZ6)
inactive: [1] -0.057 | [2] -0.05 | [3] 0.007 | [4] 0.009 | [7] 0.009 | [8] -0.03 | [9] 0.007 | [10] 0.077
active: [6] -0.289

TUBB6 (UniProt K7ES63)
inactive: [1] -0.1 | [2] 0.021 | [3] -0.277 | [4] -0.178 | [6] 0.042 | [7] 0.122 | [8] 0.2 | [9] -0.278 | [10] 0.253

TMEM14C (UniProt Q9P0S9)
inactive: [1] 0.123 | [2] 0.162 | [3] -0.087 | [5] 0.016 | [7] -0.099 | [8] 0.002 | [9] -0.094

TRIP13 (UniProt Q15645)
inactive: [1] -0.015 | [2] 0.014 | [3] -0.028 | [4] 0.039 | [5] -0.01 | [6] -0.187 | [7] 0.005 | [8] 0.026 | [9] -0.029 | [10] -0.045

TRA2A (UniProt Q13595)
Sequence of UniProt Q13595 (Q13595 whole entry, looked up): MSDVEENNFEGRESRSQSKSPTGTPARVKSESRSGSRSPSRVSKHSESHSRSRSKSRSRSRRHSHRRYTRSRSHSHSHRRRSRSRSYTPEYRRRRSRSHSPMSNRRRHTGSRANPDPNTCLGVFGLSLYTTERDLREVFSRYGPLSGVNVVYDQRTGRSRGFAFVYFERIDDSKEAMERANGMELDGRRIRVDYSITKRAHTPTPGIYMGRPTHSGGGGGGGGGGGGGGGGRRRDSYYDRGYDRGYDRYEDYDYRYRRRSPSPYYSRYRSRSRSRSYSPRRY
inactive: [1] -0.012 | [2] 0.032 | [3] -0.184 | [4] -0.048 | [5] -0.048 | [6] -0.011 | [7] 0.015 | [8] 0.086 | [9] 0.042 | [10] 0.053

TMSB4X (UniProt P62328)
Sequence of UniProt P62328 (P62328 whole entry, looked up): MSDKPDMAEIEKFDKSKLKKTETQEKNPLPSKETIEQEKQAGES
inactive: [1] 0.12 | [2] -0.553 | [3] 0.015 | [4] -0.132 | [6] 0.65 | [7] 0.123 | [8] -0.24 | [9] -0.546 | [10] -0.166

TNIK isoform 5 (UniProt Q9UKE5)
inactive: [1] -0.098 | [2] 0.046 | [3] -0.035 | [4] 0.051 | [5] 0.009 | [6] 0.025 | [8] 0.311 | [9] -0.055 | [10] -0.02

TUBA3C (UniProt P0DPH7)
inactive: [1] 0.038 | [2] -0.003 | [3] -0.078 | [4] 0.009 | [5] 0.03 | [6] 0.072 | [7] 0.055 | [8] 0.014 | [9] 0.012 | [10] 0.023

TOR3A (UniProt Q9H497)
Sequence of UniProt Q9H497 (Q9H497 whole entry, looked up): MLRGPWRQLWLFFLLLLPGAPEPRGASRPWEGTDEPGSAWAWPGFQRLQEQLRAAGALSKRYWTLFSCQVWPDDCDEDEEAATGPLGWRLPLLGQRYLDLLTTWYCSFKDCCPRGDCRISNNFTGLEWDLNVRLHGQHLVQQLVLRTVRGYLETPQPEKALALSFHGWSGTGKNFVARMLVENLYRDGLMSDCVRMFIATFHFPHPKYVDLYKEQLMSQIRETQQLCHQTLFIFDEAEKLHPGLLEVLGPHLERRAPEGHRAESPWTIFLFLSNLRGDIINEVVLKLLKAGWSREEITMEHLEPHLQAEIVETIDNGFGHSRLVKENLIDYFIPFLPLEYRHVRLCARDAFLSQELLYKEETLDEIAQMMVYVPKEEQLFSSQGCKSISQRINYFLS
active: [1] -0.43
inactive: [2] -0.077 | [3] 0.023 | [4] -0.078 | [5] 0.012 | [6] 0.012 | [7] -0.047 | [8] -0.024 | [9] 0.046 | [10] 0.048

TRIM33 (UniProt H0Y612)
inactive: [1] -0.078 | [2] 0.044 | [3] 0.004 | [4] -0.093 | [5] 0.012 | [6] 0.019 | [7] 0.07 | [8] 0.001 | [9] -0.077 | [10] 0.039

TOPBP1 (UniProt Q92547)
inactive: [1] 0.095 | [2] -0.037 | [3] 0.023 | [4] 0.206 | [5] -0.03 | [6] -0.048 | [7] -0.066 | [8] 0.056 | [9] -0.076 | [10] -0.017

TEX30 (UniProt Q5JUR7)
Sequence of UniProt Q5JUR7 (Q5JUR7 whole entry, looked up): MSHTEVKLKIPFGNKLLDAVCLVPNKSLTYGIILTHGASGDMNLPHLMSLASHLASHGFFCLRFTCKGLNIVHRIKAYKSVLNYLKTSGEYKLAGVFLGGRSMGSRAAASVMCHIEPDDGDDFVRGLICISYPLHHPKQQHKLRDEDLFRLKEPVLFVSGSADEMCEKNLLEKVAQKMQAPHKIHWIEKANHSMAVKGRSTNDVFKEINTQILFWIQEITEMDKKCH
inactive: [1] -0.07 | [2] -0.122 | [3] -0.035 | [5] 0.102 | [6] 0.007 | [7] -0.003 | [8] 0.036 | [9] 0.066 | [10] 0.069
active: [4] -0.517

TRIM25 (UniProt Q14258)
inactive: [1] 0.009 | [2] -0.031 | [3] 0.1 | [4] 0.031 | [5] -0.021 | [6] 0 | [7] 0.03 | [8] -0.036 | [9] -0.012 | [10] -0.038

TRADD (UniProt Q15628)
inactive: [1] -0.015 | [2] -0.011 | [3] -0.003 | [4] -0.022 | [5] -0.081 | [6] -0.03 | [7] -0.011 | [8] -0.022 | [9] -0.034 | [10] 0.035

TFPI (UniProt P10646)
inactive: [1] -0.035 | [2] 0.009 | [3] 0.036 | [6] -0.202 | [7] -0.01 | [8] 0.082 | [9] 0.149 | [10] -0.301
active: [4] 0.625

TUBA4A (UniProt P68366)
inactive: [1] -0.02 | [2] 0.012 | [3] -0.048 | [4] -0.066 | [5] 0.034 | [6] 0.121 | [7] 0.011 | [8] 0.045 | [9] -0.028 | [10] 0.035

TNIK isoform 4 (UniProt Q9UKE5)
inactive: [1] -0.017 | [2] 0.012 | [3] -0.055 | [4] 0.038 | [5] 0.004 | [6] 0.153 | [7] 0.098 | [8] 0.205 | [9] -0.007 | [10] -0.04

TERF2IP (UniProt Q9NYB0)
active: [4] 0.249
inactive: [1] -0.007 | [2] 0.007 | [3] 0.021 | [5] 0.022 | [6] -0.122 | [7] -0.023 | [8] -0.016 | [9] 0.004 | [10] -0.181

TTC12 isoform 2 (UniProt Q9H892)
Sequence of UniProt Q9H892 (Q9H892 whole entry, looked up): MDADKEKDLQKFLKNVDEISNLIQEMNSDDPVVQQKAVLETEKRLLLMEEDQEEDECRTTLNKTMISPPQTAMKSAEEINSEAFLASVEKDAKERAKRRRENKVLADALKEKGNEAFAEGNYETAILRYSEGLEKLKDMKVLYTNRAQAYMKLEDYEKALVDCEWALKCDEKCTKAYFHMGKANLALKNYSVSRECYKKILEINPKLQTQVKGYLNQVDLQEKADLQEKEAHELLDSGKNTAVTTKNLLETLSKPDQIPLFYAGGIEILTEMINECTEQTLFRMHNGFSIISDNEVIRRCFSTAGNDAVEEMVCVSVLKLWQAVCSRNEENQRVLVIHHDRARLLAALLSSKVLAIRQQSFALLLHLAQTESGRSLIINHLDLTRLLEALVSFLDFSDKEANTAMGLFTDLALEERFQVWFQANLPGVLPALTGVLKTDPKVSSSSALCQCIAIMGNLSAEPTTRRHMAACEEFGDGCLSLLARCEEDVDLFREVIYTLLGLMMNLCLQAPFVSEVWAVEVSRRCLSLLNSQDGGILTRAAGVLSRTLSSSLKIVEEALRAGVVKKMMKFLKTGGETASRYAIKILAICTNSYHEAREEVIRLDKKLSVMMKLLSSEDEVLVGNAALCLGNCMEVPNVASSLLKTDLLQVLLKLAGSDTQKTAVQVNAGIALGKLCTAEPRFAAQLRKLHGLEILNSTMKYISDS
inactive: [1] -0.053 | [2] -0.153 | [3] -0.068 | [4] -0.416 | [5] 0.143 | [6] 0.031 | [7] 0.092 | [8] 0.022 | [9] -0.14
active: [10] 0.445

TFIP11 (UniProt Q9UBB9)
inactive: [1] -0.032 | [2] 0.061 | [3] -0.085 | [4] -0.031 | [5] -0.053 | [6] -0.097 | [7] 0.051 | [8] 0.043 | [9] -0.114 | [10] 0.06

TRIP12 isoform 2 (UniProt Q14669)
inactive: [1] -0.109 | [2] 0.016 | [3] -0.029 | [4] -0.012 | [5] 0.05 | [6] -0.042 | [7] 0.024 | [8] -0.006 | [9] -0.06 | [10] 0.06
